# Laboratory results reported in PubChem BioAssay.
# Activity calls are given as the source filed them. Unless noted, how the calls were made is not given here.
# Columns and labels:
# [1] = resazurin metabolic signal in HepG2 cells – cell-based, resazurin fluorescence, 24 h, PK04 Diversity Set, profiling panel (AID 1172); details: HepG2 viability, higher = more signal
# [2] = budding yeast growth changes without added modifier – OD600, strain BY4716, 24 h, basal condition, primary screen (AID 1173); details: S. cerevisiae BY4716 growth, OD600, 24 h; higher = more signal, called active from +8 up or from −8 down
# [3] = viability profiling in MM1S myeloma cells – cell-based, resazurin fluorescence, basal, 24 h, PK04 Diversity Set, profiling panel (AID 1174); details: higher = more signal, called active from +8 up or from −8 down;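 further: MM1S multiple myeloma cell line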
# [4] = molecular target: Dihydroorotate dehydrogenase (quinone), mitochondrial (Plasmodium falciparum (isolate 3D7)) (UniProt Q08210); test: inhibition of P. falciparum DHODH – biochemical, C-terminal His tag, absorbance 600 nm, primary screen (AID 1175); details: PfDHODH enzyme, DCIP absorbance 600 nm; higher = more signal, called active from +8 up or from −8 down;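 further: recombinant parasite enzyme with a five histidine tag at its C terminus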
# [5] = inhibition of PAO1 biofilm formation – strain PAO1, LB-PBS medium, absorbance 600 nm, primary screen (AID 1176); details: P. aeruginosa PAO1 growth/biofilm, A600, 12 h; higher = more signal
# [6] = growth modulation of vineyard yeast isolate – strain RM11-1a, OD600, basal, 24 h, primary screen (AID 1177);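 further: cultures grown under basal conditions with no added stressor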; details: S. cerevisiae RM11-1a growth, OD600, 24 h; higher = more signal, called active from +8 up or from −8 down
# [7] = growth of efflux-deficient E. coli DRC39 – strain DRC39, OD650, 24 h, E. coli filamentation inducers, primary screen (AID 1178);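 further: growth measured as culture turbidity by optical density at 650 nm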; details: E. coli DRC39 acrAB, higher = more signal, called active from +8 up or from −8 down
# [8] = growth of efflux-deficient E. coli DRC39 – strain DRC39, OD650, 48 h, E. coli filamentation inducers, primary screen (AID 1179);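 further: screen aims at cell division blockers that make cells filament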; details: E. coli DRC39 delta-acrAB growth, higher = more signal, called active from +8 up or from −8 down
# [9] = viability profiling in RPMI8226 myeloma cells – cell-based, resazurin fluorescence, basal, 24 h, PK04 Diversity Set, profiling panel (AID 1180); details: higher = more signal;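 further: RPMI8826 multiple myeloma cell line at 5000 cells per well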
# [10] = molecular target: E3 ubiquitin-protein ligase XIAP (Homo sapiens) (UniProt P98170); test: small molecules binding XIAP protein – biophysical, small-molecule microarray, fluorescence 635 nm, primary screen (AID 1181); details: higher = more signal;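 further: score merges 667 nm emission and signal to noise over triplicate slides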
# [11] = system: XIP peptide (Xip251-270) binding; test: XIP fragment 251-270 binding compounds – biochemical, small-molecule microarray, fluorescence 635/667 nm, 0.1 µg/mL protein, primary screen (AID 1182); details: fluorescent protein binding, 635 nm, higher = more signal, called active from +8 up or from −8 down
# [12] = system: XIP peptide (Xip251-270); test: compounds binding XIP fragment 251-270 – biochemical, small-molecule microarray, fluorescence 635/667 nm, 0.5 µg/mL protein, primary screen (AID 1183); details: fluorescence 635 nm, higher = more signal
# [13] = blood-stage malaria parasite viability loss – strain 3D7, DAPI fluorescence, 100 nL, primary screen (AID 1184);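 further: parasites grown inside human red blood cells in medium with human serum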; details: P. falciparum 3D7 growth, 3 d, higher = more signal
# [14] = molecular target: Homeobox protein Hox-A13 (Mus musculus) (UniProt Q62424); test: disruptors of Hoxa13 oligonucleotide interaction – biochemical, fluorescence polarization, labeled oligonucleotide, primary screen (AID 1185); details: Hoxa13:DNA binding, 15 min, higher = more signal, called active from +8 up or from −8 down
# [15] = blockers of DNA damage checkpoint Chk1 activation – imaging, HeLa, hydroxyurea, phospho-Chk1 antibody, percent positive cells, primary screen (AID 1186); details: hydroxyurea-induced phospho-Chk1 immunofluorescence imaging, higher = more signal
# [16] = blockers of DNA damage checkpoint Chk1 activation – imaging, HeLa, hydroxyurea, phospho-Chk1 nuclear intensity, primary screen (AID 1187); details: hydroxyurea-induced phospho-Chk1 immunofluorescence imaging, higher = more signal
# Sequence of E3 ubiquitin-protein ligase XIAP (Homo sapiens) (P98170 whole entry, looked up, the tested form may be a part): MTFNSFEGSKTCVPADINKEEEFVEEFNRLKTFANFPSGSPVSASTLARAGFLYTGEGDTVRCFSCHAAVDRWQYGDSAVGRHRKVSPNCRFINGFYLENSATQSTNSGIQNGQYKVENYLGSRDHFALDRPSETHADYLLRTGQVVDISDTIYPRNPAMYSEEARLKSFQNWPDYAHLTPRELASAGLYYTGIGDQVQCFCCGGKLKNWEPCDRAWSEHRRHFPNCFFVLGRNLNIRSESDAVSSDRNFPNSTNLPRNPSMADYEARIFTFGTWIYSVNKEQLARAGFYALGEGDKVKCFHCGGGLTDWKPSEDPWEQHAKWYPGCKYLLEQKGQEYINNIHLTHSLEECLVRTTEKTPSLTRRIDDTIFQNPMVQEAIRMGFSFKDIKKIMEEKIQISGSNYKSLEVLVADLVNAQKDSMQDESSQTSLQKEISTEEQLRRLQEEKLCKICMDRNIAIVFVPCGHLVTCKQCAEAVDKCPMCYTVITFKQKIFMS
# Sequence of Homeobox protein Hox-A13 (Mus musculus) (Q62424 whole entry, looked up): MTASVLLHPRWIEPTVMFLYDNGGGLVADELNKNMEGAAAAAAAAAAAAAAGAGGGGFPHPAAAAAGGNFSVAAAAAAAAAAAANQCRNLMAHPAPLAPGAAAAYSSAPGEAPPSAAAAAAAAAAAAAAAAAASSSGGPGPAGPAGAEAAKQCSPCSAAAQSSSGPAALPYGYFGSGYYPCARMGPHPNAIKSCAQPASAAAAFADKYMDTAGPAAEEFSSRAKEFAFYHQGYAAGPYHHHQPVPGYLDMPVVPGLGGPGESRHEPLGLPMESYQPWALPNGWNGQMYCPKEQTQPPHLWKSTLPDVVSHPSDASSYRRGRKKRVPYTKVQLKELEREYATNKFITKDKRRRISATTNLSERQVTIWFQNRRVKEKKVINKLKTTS
# Sequence of Dihydroorotate dehydrogenase (quinone), mitochondrial (Plasmodium falciparum (isolate 3D7)) (Q08210 whole entry, looked up): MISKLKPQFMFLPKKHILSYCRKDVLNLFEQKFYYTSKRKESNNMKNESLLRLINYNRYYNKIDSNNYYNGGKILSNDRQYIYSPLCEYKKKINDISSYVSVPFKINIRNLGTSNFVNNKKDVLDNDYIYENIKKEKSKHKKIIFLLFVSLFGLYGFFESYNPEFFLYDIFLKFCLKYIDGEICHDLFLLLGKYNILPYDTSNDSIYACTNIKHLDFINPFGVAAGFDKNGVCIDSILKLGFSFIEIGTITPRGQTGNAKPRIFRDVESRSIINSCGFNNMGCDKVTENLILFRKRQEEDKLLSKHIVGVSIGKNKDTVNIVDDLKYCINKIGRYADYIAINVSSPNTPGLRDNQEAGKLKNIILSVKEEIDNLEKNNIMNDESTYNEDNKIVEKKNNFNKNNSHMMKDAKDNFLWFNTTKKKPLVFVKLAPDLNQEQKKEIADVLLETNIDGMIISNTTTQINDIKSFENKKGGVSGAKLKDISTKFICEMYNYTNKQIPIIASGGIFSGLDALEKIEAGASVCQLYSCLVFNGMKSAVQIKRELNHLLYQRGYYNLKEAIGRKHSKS
SMILES,z-score [1],z-score [2],z-score [3],composite z-score [4],z-score [5],z-score [6],z-score [7],z-score [8],z-score [9],composite z-score [10],composite z-score [11],composite z-score [12],z-score [13],z-score [14],z-score [15],z-score [16]
C=C(COC)/C(=C/C[C@H](OC(C)=O)c1ccc(OCCO)cc1)c1cc(C(=O)OC)ccc1OC,1.26,0.147 (inactive),0.901 (inactive),-2.16 (inactive),0.838 (inactive),-0.957 (inactive),1.94 (inactive),1.37 (inactive),1.46,-0.345,0.192 (inactive),0.731,-2.95,-4.11 (inactive),-0.285 (inactive),0.98 (inactive)
O=C1O[C@@H](c2ccccc2)[C@@H](c2ccccc2)N2[C@@H](c3ccccc3OCCO)[C@]3(C(=O)Nc4ccc(C#CCCO)cc43)[C@@H](C(=O)N3CCCCCCC3)[C@H]12,0.29,0.355 (inactive),-1.91 (inactive),-0.452 (inactive),1.26 (inactive),0.753 (inactive),-0.291 (inactive),0.321 (inactive),-4.5,2.45,8.49 (active),1.02,-2.23,3.66 (inactive),-0.333 (inactive),-0.462 (inactive)
COCCOC(=O)N1C(=O)[C@@]2(c3cc(C#CCCO)ccc31)[C@H](c1ccccc1OCCO)N1[C@H](c3ccccc3)[C@H](c3ccccc3)OC(=O)[C@H]1[C@@H]2C(=O)Nc1nc2ccccc2s1,1.03,1.13 (inactive),-0.125 (inactive),-0.26 (inactive),2.51 (inactive),1.79 (inactive),-0.233 (inactive),-0.324 (inactive),-0.411,-0.115,1.45 (inactive),0.823,-1.45,1.85 (inactive),0.0686 (inactive),0.0927 (inactive)
COC(=O)[C@@]1(Cc2ccc(F)cc2)[C@H]2c3cc(C(=O)N(C)C)n(Cc4cc(F)cc5c4OCOC5)c3C[C@H]2CN1C(=O)c1ccccc1,-0.933,0.434 (inactive),-1.73 (inactive),-0.954 (inactive),0.728 (inactive),-0.341 (inactive),-0.462 (inactive),0.164 (inactive),-2.74,0.476,1.21 (inactive),0.628,-1.54,-2.73 (inactive),-0.909 (inactive),-0.669 (inactive)
C=C(C)C1CCC(C(O)C2C=CC3C(=O)N(C)C(=O)C3N2N2CCCCC2)CC1 (stereo unspecified),-0.689,0.08 (inactive),-1.19 (inactive),0.112 (inactive),0.751 (inactive),1.82 (inactive),-0.742 (inactive),-0.654 (inactive),-0.954,0.62,0.763 (inactive),0.622,-0.122,-5.66 (inactive),0.692 (inactive),0.133 (inactive)
CC(C)C(=C=CC[C@H](O)c1cccc(OCCO)c1)C[C@H](O)c1cc(Cl)cc(Cl)c1O,0.84,-4.38 (inactive),0.0849 (inactive),-0.0151 (inactive),0.33 (inactive),0.233 (inactive),0.889 (inactive),0.709 (inactive),1.61,-0.16,-0.41 (inactive),0.594,-0.487,-4.22 (inactive),-0.568 (inactive),0.228 (inactive)
